Screening results as filed in PubChem.
In the library only some 5.4% were active in any assay of this set; here they are far more common.
PNC assembly inh – inhibitors of perinucleolar compartment assembly. PC3M PTB-GFP, PNC prevalence imaging, 16 h; hits give low values. activity change (PNC), negative = inhibition, % at 10 µM. 140,000 tested, 3.1% active. AID 2417;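 active = readout at or below -70, meaning at least 70% loss of cells showing the perinucleolar compartment, a nuclear body marking cancer cells; inconclusive = readout between -30 and a set limit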;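 also: plate controls were DMSO wells for no effect and camptothecin positive control wells for full effect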
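Compounds are pinned in duplicate onto adhered PC3M cells stably expressing GFP-tagged PTB and incubated 16 h at 37 C. Cells are then fixed, nuclei stained with Hoechst, and PNC-positive cells counted.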
IMPase cell inh – membrane-permeable compound that blocks inositol monophosphatase; CHO-M1 cells, IP1 accumulation, HTRF TR-FRET ratio; 120,000 tested, under 10 active; AID 901; inhibition (IP1 accumulation), % at 46.1 µM; P97697; active = well fitted curve in the direction sought with a large enough effect in the signal ratio, not every such curve was filed as active; inconclusive = small, poorly fitted or top-dose-only effect, or a change in a side signal; inactive = no such curve, though single readings can be large or run the other way; the % refers to the signal ratio;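 also: cells stimulated with carbachol in lithium chloride buffer; plate controls were DMSO basal wells for no effect and reference inhibitor wells for full effect; higher means more IMPase inhibition seen as more IP1 and lower FRET ratio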
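Carbachol-driven Gq signalling in CHO-M1 cells (2000/well) generates IP1. Compounds that block IMPase raise IP1 and so reduce the FRET signal from Eu-anti-IP1 and d2-IP1 after a 10 min room-temperature lysis.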
15-hLO-2 inh – 15-hLO-2 (ALOX15B) enzyme inhibition | O15296 | purified 15hLO-2, xylenol orange hydroperoxide absorbance | Potency, µM (doses to about 57.1 µM), inactives show at the top dose activity change, negative = inhibition, hits mostly inhibitors | 110,000 tested, 0.56% active | AID 881; also: potency is read from the fitted curve at half-maximal effect; nearly all actives have a fitted effect of over 60% in size
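Purified human 15hLO-2 (50 nM final) preincubated with compounds 15 min at room temperature in 25 mM Hepes pH 7.5, 0.01% Triton X-100, then 45 uM arachidonic acid added for 90 min; hydroperoxide detected via ferrous/xylenol orange, 573/405 nm absorbance ratio.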
IMPase Li cell – membrane-permeable IMPase blocker, potentiated with lithium; CHO-M1 cells, IP1 TR-FRET (IP-One), carbachol + lithium; Potency, µM (titrated, usually from 59.4 µM), for inactives: at the top dose activity, negative = IMPase inhibition, most hits filed as inhibitors; 210,000 tested, 0.35% active;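 also: IP1 builds up when IMPase is blocked and the TR-FRET signal falls; potency is read from the fitted curve at half-maximal effect; plate controls were basal vehicle for no effect and high inhibitor control for full effect; nearly all actives have a fitted effect of over 50% in size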
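IP1 accumulation measured by competitive TR-FRET in lysed CHO-M1 cells after 30 min compound exposure at 37C, with a small lithium addition to potentiate weak responses. Hill-equation AC50 from ratio and donor-channel data.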
12-hLO inh – 12-hLO (ALOX12) enzyme inhibition; P18054; purified 12-hLO, xylenol orange hydroperoxide absorbance; Potency, µM (series often up to 57.1 µM), for the others: at the highest dose activity change, negative = inhibition, hits mostly inhibitors; 150,000 tested, 0.12% active; AID 1452; also: potency is read from the fitted curve at half-maximal effect; nearly all actives have a fitted effect of over 55% in size
Target sequence (P18054 whole entry, looked up): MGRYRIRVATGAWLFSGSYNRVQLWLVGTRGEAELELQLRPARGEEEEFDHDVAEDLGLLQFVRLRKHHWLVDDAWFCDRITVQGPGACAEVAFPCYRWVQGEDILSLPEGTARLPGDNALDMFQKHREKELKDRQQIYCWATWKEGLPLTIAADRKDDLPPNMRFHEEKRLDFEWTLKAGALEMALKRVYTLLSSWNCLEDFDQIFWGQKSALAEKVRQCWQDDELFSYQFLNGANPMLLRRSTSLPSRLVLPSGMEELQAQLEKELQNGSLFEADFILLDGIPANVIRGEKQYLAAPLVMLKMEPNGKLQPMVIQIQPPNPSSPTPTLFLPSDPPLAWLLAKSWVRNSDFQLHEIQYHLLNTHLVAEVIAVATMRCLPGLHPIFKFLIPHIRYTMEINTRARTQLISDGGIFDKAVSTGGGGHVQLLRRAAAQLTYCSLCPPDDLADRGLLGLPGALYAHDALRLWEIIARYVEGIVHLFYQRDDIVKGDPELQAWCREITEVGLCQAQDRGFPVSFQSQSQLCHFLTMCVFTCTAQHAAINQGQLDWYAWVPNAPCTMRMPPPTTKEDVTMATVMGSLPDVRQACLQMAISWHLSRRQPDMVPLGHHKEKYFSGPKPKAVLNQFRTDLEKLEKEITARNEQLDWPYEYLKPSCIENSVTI
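Hydroperoxide formation by human 12-lipoxygenase from 40 uM arachidonic acid was followed colorimetrically via ferric-xylenol orange complex, using the 573/405 nm absorbance ratio. Enzyme concentration was 150 nM, with 30 min reaction at room temperature.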
HPGD inh – inhibitors of human 15-hydroxyprostaglandin dehydrogenase (HPGD); P15428; 150,000 tested, 4.3% active; AID 894; purified HPGD, NADH fluorescence kinetic, PGE2 substrate; Potency, µM, for the others: at the top dose activity change, negative = inhibition, actives largely listed as inhibitors; active = well fitted inhibition curve with a large enough effect, not every such curve was filed as active; inconclusive = small, poorly fitted or top-dose-only effect, or another doubt; inactive = no such curve, though single readings can be large or run the other way; also: potency is read from the fitted curve at half-maximal effect
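NADH formation kinetics: reaction with 30 uM PGE2 and 1 mM NAD+ (final), 20 nM enzyme, Tris-HCl pH 8 with Tween 20, after 15 min compound preincubation at room temperature. Fluorescence change, last versus first of five reads.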
Active calls of the source: *; [ ] = dose if it differs, or a comment. Unless noted, calls follow the shape of the dose curve; as a rule, active = well fitted curve in the direction sought with a large enough effect; inconclusive = small, poorly fitted or top-dose-only effect, or another doubt; inactive = no such curve, though single readings can be large; an effect the other way counts as inactive or inconclusive. Unless noted, % is scaled to controls: 0 for no effect and ±100 for the full control effect.

What do the screens show for `CCCCC/C=C\C/C=C\C/C=C\CCCCCCC(=O)NCCCC(=O)O`?
IMPase Li cell: 3.1%; 12-hLO inh: 3.1%; HPGD inh: 2.7%

Results for Cc1cccc(C)c1Nc1nnc(SCc2nc3ccccc3c(=O)[nH]2)s1 ?
PNC assembly inh: -118.2*; IMPase Li cell: 0.4%; 12-hLO inh: -4.7%; HPGD inh: -10.0%

Results for O=c1cc(-c2ccccc2O)oc2c1ccc1ccccc12 ?
IMPase cell inh: -3.9; 15-hLO-2 inh: -5.5%; IMPase Li cell: 8.4%; 12-hLO inh: -4.6%; HPGD inh: -1.7%

How did Cc1ccc(CSCCNC(=O)/C=C/c2ccccc2Cl)cc1 do in these assays?
PNC assembly inh: -23.2; IMPase cell inh: 9.6; 15-hLO-2 inh: 1.5%; IMPase Li cell: 22.9%[38.3 µM]; 12-hLO inh: inconclusive; HPGD inh: 8.91µM*

Results for CC[C@H]1C2=C3C(CC[C@H]4C(OCc5ccc(F)cc5C(F)(F)F)OC[C@](C)([C@@H]34)N(C(=O)OC(C)(C)C)C2)C(COC)C1COC (some centres undefined) ?
15-hLO-2 inh: 6.2%; IMPase Li cell: -5.7%; 12-hLO inh: 0.3%; HPGD inh: -6.5%

Results for O=C(C1CCN(S(=O)(=O)c2cccc3nsnc23)CC1)N1CC=C(c2ccccc2)CC1 ?
PNC assembly inh: inconclusive; IMPase cell inh: 4.8; 15-hLO-2 inh: -10.1%; IMPase Li cell: 0.1%[38.3 µM]; 12-hLO inh: -2.2%; HPGD inh: -20.9%

What do the screens show for `COc1cc(-n2c(=O)c3ccccc3n(CC(=O)c3ccc(Br)cc3)c2=O)cc(OC)c1OC`?
IMPase Li cell: 22.4µM*

Results for O=C(C1CCN(c2ccc(N3CCOCC3)nn2)CC1)N1CCc2ccccc2C1 ?
PNC assembly inh: 7.5; IMPase cell inh: inconclusive; 15-hLO-2 inh: -5.0%; IMPase Li cell: -5.3%[38.3 µM]; 12-hLO inh: 4.5%; HPGD inh: inconclusive

How did O=C1CN(C(=O)COC(=O)COc2ccc3c(c2)CCC3)c2ccccc2N1 do in these assays?
PNC assembly inh: -8.2; IMPase cell inh: -4.3; 15-hLO-2 inh: 6.0%; IMPase Li cell: -2.4%[38.3 µM]; 12-hLO inh: -5.6%; HPGD inh: 14.1µM*

What do the screens show for `O=C1c2ccccc2NC(c2ccc(-c3ccc(Br)cc3)o2)N1O` (centres undefined)?
PNC assembly inh: -19.4; IMPase cell inh: -5.1; 15-hLO-2 inh: inconclusive; IMPase Li cell: -6.3%[38.3 µM]; 12-hLO inh: inconclusive; HPGD inh: -27.5%

What do the screens show for `CCN(CC)c1ccc(/C=N/n2c(C)cc(C)cc2=O)cc1`?
PNC assembly inh: -123.3*; IMPase cell inh: 6.5; 15-hLO-2 inh: -3.8%; IMPase Li cell: -12.0%[38.3 µM]; 12-hLO inh: -4.6%; HPGD inh: inconclusive

How did C=CCOC(=O)N[C@@H](CCc1ccccc1)C(C(C)=O)C(C)=O do in these assays?
IMPase Li cell: -12.8%; HPGD inh: -6.8%

Results for Cc1cc(C)c2c(=O)[nH]c(SCc3ccccc3C)nc2n1 ?
IMPase Li cell: 12.8%

What do the screens show for `COCCNC(=O)C(C)Oc1ccc(Cl)cc1Cl` (centres undefined)?
PNC assembly inh: 40.2; IMPase cell inh: 2.9; 15-hLO-2 inh: 1.8%; IMPase Li cell: 0.6%[38.3 µM]; 12-hLO inh: 5.1%; HPGD inh: 31.6µM*

What do the screens show for `CCOc1ccc(C(=O)N2CCCCCC2)cc1`?
PNC assembly inh: 37.6; IMPase cell inh: -4.5; 15-hLO-2 inh: -0.5%; IMPase Li cell: 5.1%[38.3 µM]; 12-hLO inh: 5.0%; HPGD inh: 2µM*

Results for CC(C)CC1C(C#N)=C(N)OC2=C1C(=O)CC(c1ccccc1)C2 (centres undefined) ?
IMPase Li cell: 10.7%
